In the library only some 4% were active in any assay of this set; here they are far more common.
tim23-1 inh = tim23-1 yeast growth inhibition | S. cerevisiae tim23-1 growth, BacTiter-Glo luminescence, 24 h | actives 1.3% (n = 330,000) | inhibition, % at 20 µM | AID 463212;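 active = growth inhibition of the mutant yeast at or above 50%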;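 note: temperature-sensitive mutant grown at 25 °C; plate controls were DMSO-treated mutant yeast for no effect and medium wells lacking yeast for full effect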
TIM10 inh = growth inhibitors of TIM10 yeast strain; S. cerevisiae TIM10 strain growth, BacTiter-Glo luminescence, 24 h; inhibition, % at 10 µM; actives 1.4% (n = 330,000); AID 463195;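 active = inhibition of 40% or more at the single tested concentration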;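 note: wild-type TIM10 isogenic control strain grown at permissive 25 °C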
tim10-1 inh = inhibits growth of tim10-1 mutant yeast | inhibition, % at 20 µM | actives 2.2% (n = 330,000) | AID 463190 | S. cerevisiae tim10-1 ts strain growth, BacTiter-Glo, 24 h;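 active = inhibition of at least 40%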;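 note: mutant grown at 25 °C; 0% = DMSO wells with yeast and 100% = wells holding no yeast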
NALP3 yeast inh = inhibitors of NALP3 inflammasome in yeast; Yeast reconstituted NLRP3/ASC/caspase-1, beta-gal luminescence, 24 h; inhibition, % at 10 µM; actives 0.39% (n = 330,000); AID 2825;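 active = inhibition of 50% or more; inactive = inhibition below 50%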;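 note: plate controls were induced DMSO wells for no effect and uninduced yeast grown without galactose for full effect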
NALP1 inh = NALP1 inhibition; S. cerevisiae NALP1/ASC/caspase-1 growth, X-gal OD620, 72 h; inhibition, % at 10 µM; actives 0.61% (n = 280,000); AID 2071; in the data active = inhibition mostly above about 24%, no sharp cut-off; inactive = mostly below about 32%
tim10-1 conf = tim10-1 yeast growth inhibition, confirmed; shares compounds with tim10-1 inh; S. cerevisiae tim10-1 ts strain growth, BacTiter-Glo, 24 h; inhibition, % at 20 µM; actives 56% (n = 7,400);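 active = inhibition of yeast growth at or above a set limit in either of two repeat tests at 20 µM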;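 note: tim10-1 mutant grown at permissive 25 °C to find synthetic lethal compounds; 0% = DMSO yeast wells and 100% = medium wells without yeast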
TIM10 conf = confirmation of TIM10 yeast growth inhibitors. actives 63% (n = 4,600). shares compounds with TIM10 inh. inhibition, % at 10 µM. S. cerevisiae tim10 strain growth, BacTiter-Glo luminescence, 24 h;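 active = inhibition of yeast growth at or above a set limit in either of two replicates at 10 µM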;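 note: this counterscreen used the strain with wild-type TIM10; 0% = yeast with DMSO and 100% = medium wells lacking yeast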
* hit, by the source's call; / = no result shown.

SMILES	tim23-1 inh	TIM10 inh	tim10-1 inh	NALP3 yeast inh	NALP1 inh	tim10-1 conf	others
Cc1ccc(OCC(=O)Nc2nc(C)c(Cl)cc2Cl)c([N+](=O)[O-])n1	-0.1	5.4	-7.4	19.3	/	/
Cc1cccc(NC(=O)CCS(=O)(=O)c2cc3c(cc2Cl)NC(=O)CO3)c1	2.2	-11.0	-0.2	6.1	0.1	/
CCN1C(=O)/C(=C/N(C(C)=O)c2ccccc2)N(c2ccccc2)C1=S	29.4	49.5*	44.7*	45.7	13.2	42.2*	TIM10 conf=-38.9
Cc1nn(C)c(C(=O)NC(=S)Nc2ccc([N+](=O)[O-])cc2)c1Cl	49.5	41.1*	51.6*	20.5	-12.5	39.7*	TIM10 conf=27.8
Cc1ccnc(N2CCC(C(=O)Nc3cccc(C(F)(F)F)c3)CC2)n1	46.9	41.8*	52.3*	13.2	18.7	47.9*	TIM10 conf=30.0*
COc1ccc(S(=O)(=O)NC(C)C(=O)NCc2ccccn2)cc1Cl (stereo not given)	5.4	-20.4	1.2	0.2	9.3	/
COc1ccc(NC(=O)CSc2ncccc2C(=O)OC(C)C)cc1OC	11.3	-1.0	6.6	10.0	-7.4	/
Nc1c(C(=O)N/N=C/c2ccc([N+](=O)[O-])cc2)cnn1-c1ccccc1	-2.7	2.8	-17.8	16.0	/	/
CC12CCC(=O)N1C(C(=O)Nc1cc(C(F)(F)F)ccc1N1CCCCC1)CS2 (stereo not given)	27.5	19.7	30.4	7.7	/	/
Cc1nn(C)c(C)c1NS(=O)(=O)c1ccccc1Cl	0.9	6.2	-5.9	12.8	/	/
CCC(C(=O)O/N=C(\N)c1ccc(Cl)cc1)c1ccccc1 (stereo not given)	11.4	62.6*	74.9*	-10.3	3.3	62.6*	TIM10 conf=70.5*
CCOC(=O)N1CCN(C(=O)c2cc3n(n2)C(C(F)(F)F)CC(c2ccc4c(c2)OCO4)N3)CC1 (stereo not given)	17.4	2.6	10.7	-4.6	4.7	/
O=C(NC(=S)Nc1ccccc1N1CCOCC1)c1cccc([N+](=O)[O-])c1	41.3	43.9*	44.0*	15.7	11.4	34.8*	TIM10 conf=42.9*
CN(C)S(=O)(=O)Oc1cccc(C(=O)Nc2cccc(Cl)c2)c1	45.7	77.0*	55.4*	21.4	-2.4	46.3*	TIM10 conf=72.3*
CCOC(=O)N1CCN(S(=O)(=O)c2ccc3c(c2)CCN3C(=O)C2CCC2)CC1	-46.3	46.9*	56.5*	10.3	-14.2	53.3*	TIM10 conf=-20.5
O=C(CSc1ncn[nH]1)N1CCOCC1	8.6	-8.7	0.5	13.8	27.1	/
Cc1cc(C)cc(NC(=O)c2ccc([N+](=O)[O-])o2)c1	-23.8	82.7*	49.2*	10.9	13.9	34.5*	TIM10 conf=81.8*
O=C(C1CCC1)N1CCc2cc(S(=O)(=O)N3CCN(c4ccccn4)CC3)ccc21	-11.0	55.5*	69.4*	19.8	-6.4	69.3*	TIM10 conf=-24.9
COc1ccc(N2Cc3ccccc3C2=O)cc1	14.6	-8.5	-17.6	42.6	17.2	/
CCCNC(=O)NC(C(=O)OC)C12CC3CC(CC(C3)C1)C2 (stereo not given)	12.7	9.6	10.5	-1.6	13.7	/
Cc1ccc(C(=O)ON=C2CCN(c3ccc([N+](=O)[O-])cc3)CC2)cc1	45.9	60.6*	52.5*	23.9	5.3	48.8*	TIM10 conf=62.8*
O=C(C1CCC1)N1CCc2cc(S(=O)(=O)NCC3COc4ccccc4O3)ccc21 (stereo not given)	0.6	26.4	11.4	9.1	3.0	/
CCOC(=O)N1CCN(c2ncnc3c2oc2nc(C(C)C)c4c(c23)CCC4)CC1	40.7	46.1*	43.6*	14.5	3.1	33.6*	TIM10 conf=36.5*
COc1ccccc1N1CCN(C(=O)C(C)NC(=O)c2ccco2)CC1 (stereo not given)	-0.5	6.4	-11.5	6.4	/	/
CCN(CC)c1ccc(/C=N/NC(=S)NCc2ccc(OC)cc2)cc1	11.7	44.5*	44.9*	17.4	31.2	27.5	TIM10 conf=42.3*
SMILES	tim23-1 inh	TIM10 inh	tim10-1 inh	NALP3 yeast inh	NALP1 inh	tim10-1 conf	others
CCCSc1nnc(CSc2nc3ccccc3s2)n1-c1ccccc1	29.4	21.8	43.6*	8.4	-1.3	33.2*
CSc1ccc(C(=O)N2CCC(CCC(=O)NCc3ccc(F)cc3)CC2)cc1	12.3	9.2	6.1	8.4	2.3	/
CCOc1ccccc1OCC(=O)Nc1nc2ccccc2[nH]1	29.6	7.7	-9.3	22.4	1.6	/
CC(C)(C)C1=CC(=O)C(=O)C(C(C)(C)C)=C1	23.9	40.1*	47.2*	-7.8	51.0*	38.8*	TIM10 conf=25.8
COc1cc(OC)cc(C(=O)NCCOC23CC4CC(CC(C4)C2)C3)c1	24.5	4.4	45.5*	-1.9	6.1	30.3
Cc1ccc(NS(=O)(=O)c2ccc3c(c2)N(C)CCO3)cc1	28.2	11.7	12.9	2.5	17.4	/
N/C(=N\S(=O)(=O)c1cc(C(F)(F)F)cc(C(F)(F)F)c1)c1ccc(Cl)cc1	47.5	35.0	45.8*	14.9	-2.7	42.6*
COc1cc(C(=O)NC(=S)Nc2nccs2)cc(OC)c1OC	6.1	-3.2	26.6	-10.3	-14.9	/
O=C(/C=C/c1ccc(Cl)cc1Cl)c1ccc[nH]1	18.4	54.3*	46.8*	1.5	5.4	39.0*	TIM10 conf=39.8*
CC(C)CCNc1nc2c(c(=O)n(Cc3cccc(F)c3)c(=O)n2C)n1C	34.3	45.7*	46.9*	1.7	-3.0	26.4	TIM10 conf=34.0*
Cc1ccc(S(=O)(=O)c2cn(C)c3cc(N4CCN(C)CC4)c(F)cc3c2=O)c(C)c1	7.5	1.2	0.5	11.6	8.5	/
Cc1cc(Br)ccc1NC(=O)CN1C(=O)C2C3CC(c4ccccc4)C(C3)C2C1=O (stereo not given)	32.1	55.7*	40.6*	9.4	6.2	33.9*	TIM10 conf=32.3*
Cc1cc([N+](=O)[O-])ccc1-c1ccc(C2Nc3ccccc3C(=O)N2O)o1 (stereo not given)	42.4	41.3*	52.9*	8.8	6.1	35.8*	TIM10 conf=19.8
O=S(=O)(NCC1CCC(NS(=O)(=O)c2c(F)cccc2F)CC1)c1ccc2c(c1)OCCO2 (stereo not given)	13.9	1.9	2.5	-0.5	/	/
Cc1cc2c(cc1S(=O)(=O)C(C)CC(=O)NCc1ccco1)OCC(=O)N2 (stereo not given)	0.3	-7.1	0.0	3.9	12.7	/
Nc1nc(Nc2ccccc2)nc(NCc2ccco2)c1[N+](=O)[O-]	37.0	-2.3	8.7	1.6	23.5	/
COc1ccc(/C(N)=N/OC(=O)c2ccc3c(c2)OCO3)cc1	36.3	65.8*	63.7*	24.5	40.8	49.8*	TIM10 conf=-19.8
COc1ccc(C2=NNC(c3cc(Cl)cc4c3OCOC4)C2)c(O)c1 (stereo not given)	28.4	33.3	27.7	19.1	2.4	/
O=C(/C=C/c1cccc([N+](=O)[O-])c1)c1ccc2c(c1)OCCO2	35.1	46.9*	41.2*	13.6	40.3*	49.7*	TIM10 conf=46.6*
CCCc1[nH]nc2c1C(c1ccsc1)C(C#N)=C(N)O2 (stereo not given)	40.0	46.0*	46.9*	25.3	10.3	26.2	TIM10 conf=16.5
CNc1cc(CSC)nc(SCc2ccc(Cl)cc2Cl)n1	47.6	44.2*	48.9*	40.8	32.7*	40.6*	TIM10 conf=37.1*
CN1/C(=C\C(=S)Nc2ccccc2)C(C)(C)c2ccccc21	33.7	48.5*	50.9*	9.3	2.9	47.2*	TIM10 conf=55.6*
CCc1c(C(C)O)oc2ccc3c(C)cc(=O)oc3c12 (stereo not given)	11.0	-4.0	13.1	18.7	5.8	/
O=C(NCC1CCCO1)c1nn2c(C(F)(F)F)cc(-c3ccc(Br)o3)nc2c1Br (stereo not given)	6.4	15.7	15.0	29.8	2.8	/
